According to PubChem BioAssay (NCATS):
Measured potencies and affinities stand elsewhere. A number with no mark means an inactive call. No rule for the calls is given here.

Details: Ebola virus entry assay, green fluorescence channel
Also: 0% is about no effect.

For `Cl/C(=C\n1cncn1)c1ccc(Cl)cc1Cl`, which efficacy is on record?
Its efficacy is -16.7%.

For `C[C@]12CC[C@@H]3c4ccc(O)cc4CC[C@H]3[C@@H]1CC[C@@H]2OC(=O)CCC1CCCC1`, which efficacy is on record?
The efficacy was 23.9%.

Which efficacy does the source give for `FC(F)(F)C(Cl)Br` (centres undefined) here?
The efficacy was 31.6%.

Which efficacy does the source give for `CN1CC(=O)N2[C@H](c3ccc4c(c3)OCO4)c3[nH]c4ccccc4c3C[C@@H]2C1=O` here?
The efficacy was 22.3%.

With `C[C@H](CCC(=O)O)[C@H]1CC[C@H]2[C@@H]3C(=O)C[C@@H]4CC(=O)CC[C@]4(C)[C@H]3CC(=O)[C@]12C` as the compound, how does the efficacy read?
Its efficacy is -7.14%.

For `C=CCCCCCCCCC(=O)O`, which efficacy is on record?
Its efficacy is -13.8%.

For `Nc1ccn(C2CO[C@H](CO)O2)c(=O)n1` (some centres undefined), which efficacy is on record?
The efficacy was -24%.

Which efficacy does the source give for `C[C@]12CC[C@H](O)CC1=CC[C@@H]1[C@@H]2CC[C@]2(C)C(=O)CC[C@@H]12` here?
Its efficacy is 42.1%.

Which efficacy does the source give for `CCN(CC)CCN` here?
The efficacy was -14.9%.

Which efficacy does the source give for `NS(=O)(=O)c1cc2c(cc1Cl)CN(C1CCCCC1)C2=O` here?
Its efficacy is 30.3%.

With `OC(CN1CCC(Cc2ccc(F)cc2)CC1)c1ccc(Cl)cc1` (centres undefined) as the compound, how does the efficacy read?
The efficacy was -10%.

For `Brc1c(NC2=NCCN2)ccc2nccnc12`, which efficacy is on record?
The efficacy was -28.5%.

Which efficacy does the source give for `CO/N=C(\C(=O)O)c1csc(NC(=O)CCl)n1` here?
Its efficacy is 7.58%.

Which efficacy does the source give for `Cc1c(N(C)C)c(=O)n(-c2ccccc2)n1C` here?
Its efficacy is 14.3%.

With `CCN[C@H]1C[C@H](C)S(=O)(=O)c2sc(S(N)(=O)=O)cc21` as the compound, how does the efficacy read?
Its efficacy is 10.6%.

With `Cc1sccc1Br` as the compound, how does the efficacy read?
The efficacy was -12.3%.

With `CCCCC(CC)COC(=O)C(C#N)=C(c1ccccc1)c1ccccc1` (centres undefined) as the compound, how does the efficacy read?
Its efficacy is 53.9%.

With `CN(C)C(=O)Oc1cc(OC(=O)N(C)C)cc(C(O)CNC(C)(C)C)c1` (centres undefined) as the compound, how does the efficacy read?
The efficacy was 18.9%.

With `COc1cc(O)c(C(=O)c2ccccc2)cc1S(=O)(=O)O` as the compound, how does the efficacy read?
Its efficacy is 11.7%.

Which efficacy does the source give for `c1ccc(CC2=NCCN2)cc1` here?
The efficacy was -17.9%.

For `Clc1ccccc1-c1nc(-c2ccncc2)no1`, which efficacy is on record?
Its efficacy is -9.78%.

With `C/C=C(/C(=C/C)c1ccc(OC(C)=O)cc1)c1ccc(OC(C)=O)cc1` as the compound, how does the efficacy read?
The efficacy was 15.4%.

Which efficacy does the source give for `CC(=O)Oc1c(C)c(C)c2c(c1C)CC[C@@](C)(CCC[C@H](C)CCC[C@H](C)CCCC(C)C)O2` here?
The efficacy was -9.77%.

For `CCC1(c2ccccc2)CCC(=O)NC1=O` (centres undefined), which efficacy is on record?
Its efficacy is 11%.

For `CC1Sc2c(C(=O)O)c(=O)c3cc(F)c(N4CCNCC4)cc3n21` (centres undefined), which efficacy is on record?
The efficacy was 10.3%.

Which efficacy does the source give for `NCC(=O)O` here?
Its efficacy is 13.7%.

With `Cn1cc(C(=O)[C@@H]2CCc3nc[nH]c3C2)c2ccccc21` as the compound, how does the efficacy read?
The efficacy was 15.9%.

Which efficacy does the source give for `CN1CCCN=C1/C=C/c1cccs1` here?
Its efficacy is -15%.

With `O=C1c2cccc(O)c2C(=O)c2c(O)cccc21` as the compound, how does the efficacy read?
Its efficacy is -10.2%.

For `Oc1ccc(C(O)CNCCCCCCNCC(O)c2ccc(O)c(O)c2)cc1O` (centres undefined), which efficacy is on record?
The efficacy was 16%.

With `Cc1ccc2nc(N)[nH]c(=O)c2c1Sc1ccncc1` as the compound, how does the efficacy read?
Its efficacy is 17.5%.

Which efficacy does the source give for `CCOC(=O)n1ccn(C)c1=S` here?
Its efficacy is -11.5%.

With `CCNC(=O)NCc1cccc(Cl)c1` as the compound, how does the efficacy read?
Its efficacy is 7%.

Which efficacy does the source give for `CCN(Cc1ccc(Cl)nc1)/C(=C/[N+](=O)[O-])NC` here?
The efficacy was -11.7%.

For `CCOC(=O)c1cc(=O)c2c(OCC(COc3cccc4oc(C(=O)OCC)cc(=O)c34)OC(=O)[C@@H](N)CCCCN)cccc2o1`, which efficacy is on record?
The efficacy was -21.2%.

With `CCOCC(O)COc1ccc(NC(=O)CC[S+](C)C)cc1` (centres undefined) as the compound, how does the efficacy read?
The efficacy was -21.6%.

With `CCCc1ncc(C(=O)O)s1` as the compound, how does the efficacy read?
Its efficacy is -25.8%.

Which efficacy does the source give for `O=C1OC(OC(=O)c2cccnc2Nc2cccc(C(F)(F)F)c2)c2ccccc21` (centres undefined) here?
Its efficacy is -25.3%.

For `OC[C@H]1O[C@@H](OCCc2ccc(O)cc2)[C@H](O)[C@@H](O)[C@H]1O`, which efficacy is on record?
Its efficacy is -19%.
